Laboratory results taken from PubChem BioAssay.
Where “and” joins values, the source holds several entries; their conditions need not be identical. Equal values may be shown once.

molecular target: NADPH oxidase 2 (Homo sapiens) (UniProt P04839); assay: NOX2-dependent H2O2 signal modulators, primary screen, NOX inhibitor project, cell-based, HEK293-NOX2, PMA-stimulated, Amplex Red fluorescence (AID 1159); conditions: 45 min, higher = more signal, called active from +8 up or from −8 down; further: test concentration not given here
Sequence (P04839 whole entry, looked up): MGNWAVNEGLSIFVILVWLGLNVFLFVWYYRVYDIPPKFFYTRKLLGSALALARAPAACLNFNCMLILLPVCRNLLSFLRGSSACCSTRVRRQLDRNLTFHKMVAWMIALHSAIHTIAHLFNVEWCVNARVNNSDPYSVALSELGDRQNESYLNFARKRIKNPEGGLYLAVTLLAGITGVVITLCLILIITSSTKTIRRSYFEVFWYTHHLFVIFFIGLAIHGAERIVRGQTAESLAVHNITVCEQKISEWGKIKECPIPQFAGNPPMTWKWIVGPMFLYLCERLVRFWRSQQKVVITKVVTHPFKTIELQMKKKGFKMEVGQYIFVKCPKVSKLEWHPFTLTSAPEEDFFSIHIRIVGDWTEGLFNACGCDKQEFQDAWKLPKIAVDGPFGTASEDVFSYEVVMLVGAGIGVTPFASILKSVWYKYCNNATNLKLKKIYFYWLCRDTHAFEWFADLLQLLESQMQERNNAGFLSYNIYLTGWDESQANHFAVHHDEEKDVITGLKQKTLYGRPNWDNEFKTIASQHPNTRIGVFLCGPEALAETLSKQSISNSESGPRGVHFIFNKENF

z-score, inactive:
CC(CO)N1C(=O)[C@@H]2C3C(=O)OCCC=C[C@H]3OC23C=CCN(c2ccc(Cl)cc2)C(=O)[C@@H]13 (some centres undefined) 1.59 and 1.47
CCOC(=O)NN=C1C[C@@H](O)[C@@H](O)[C@@H]2[C@@H]3C(=O)N(Cc4ccc5c(c4)OCO5)C(=O)[C@@H]3CC[C@@H]12 -0.00897
C=CCN(C(=O)C(c1cccs1)N(C(=O)/C=C\C(=O)O)c1ccc(CCO)cc1)C(C)(C)C (centres undefined) 0.0507 and 0.27
C=CCN(C(=O)C(c1cccs1)N(C(=O)/C=C\C(=O)O)c1c(Cl)cccc1CO)C(C)(C)C (centres undefined) 0.239 and 0.261
C=CCN(CCCCC)C(=O)C1N(c2c(Cl)cccc2CO)C(=O)C2C(C(=O)O)C3C=CC21O3 (centres undefined) 0.871 and 0.757
C=CCN(CCCC)C(=O)C(c1cccs1)N(CCOCCO)C(=O)/C=C\C(=O)O (centres undefined) 0.0943 and 0.209
CCCCCN1CC=CC23O[C@@H]4C=CCCOC(=O)C4[C@H]2C(=O)N(C(C)CO)[C@@H]3C1=O (some centres undefined) 1.27 and 1.08
COC(=O)[C@H](C)NC(=O)CCC1CC(OC(=O)NCCc2ccc(F)cc2)CC2(CCCC(COC(=O)NCCCN3CCCC3=O)O2)O1 (some centres undefined) 1.32
COC(=O)C1=C(C)N(Cc2ccccc2)C2=C(C(C)=O)C[C@@](O)(C(=O)OC)C(=O)N2[C@@H]1c1ccccc1 0.627 and 0.462
C=CCN(CCCCC)C(=O)C(c1cccs1)N(C(=O)/C=C\C(=O)O)c1c(Cl)cccc1CO (centres undefined) 0.306 and 0.277
CC(C)CON=C1C[C@@H](O)[C@@H](O)[C@@H]2[C@@H]3C(=O)N(c4cccc(Oc5ccccc5)c4)C(=O)[C@@H]3CC[C@H]12 -0.831
C=CCN(C(=O)C(c1cccs1)N(C(=O)/C=C\C(=O)O)C(C)(C)CO)c1ccc(OC)cc1 (centres undefined) 0.0253 and -0.0835
CCCNC(=O)OC[C@H]1O[C@H](CCON=C(C)CCN2CCc3nc(-c4ccccc4)c(-c4ccccc4)cc3C2)C=C[C@@H]1Oc1ccc(OC)cc1 -0.473
C=CC[C@@H](O)c1ccc(O)c(F)c1 -0.896 and -0.237
C=CCN(Cc1ccccc1)C(=O)C(c1cccs1)N(C(=O)/C=C\C(=O)O)c1c(Cl)cccc1CO (centres undefined) -0.0842 and 0.208
CC(C)[Si]1(C(C)C)OCc2cc(CCCc3cc4c(c(CCc5ccccc5)n3)[Si](C(C)C)(C(C)C)OC4)nc(CCc3ccccc3)c21 1.5 and 0.412
COC(=O)[C@@]1(Cc2ccc(F)cc2)[C@H]2c3cc(C(=O)N4CCCC4)n(Cc4c(CO)[nH]cc(C)c4=O)c3C[C@H]2CN1C(=O)c1ccccc1 0.636 and 0.617
C=CCN(C(=O)C1N(c2ccc(CCO)cc2)C(=O)C2C(C(=O)O)C3C=CC21O3)c1ccc(OC)cc1 (centres undefined) 1.27 and -0.00582
C=CCN(C(=O)C1N(CCOCCO)C(=O)C2C(C(=O)O)C3C=CC21O3)C(C)(C)C (centres undefined) 0.388 and 0.883
CCOC(=O)c1ccc(NC(=O)O[C@H]2[C@H](OC(=O)Nc3ccccc3)[C@H](OC(=O)Nc3ccccc3)[C@@H](OC)O[C@@H]2CO)cc1 -0.218 and 1.15
CC(C)=NOCc1ccc(-c2cn([C@@H]3COC[C@H]3O)nn2)cc1 0.606
C[C@@H]1CC[C@H]2C(=O)O[C@H](CN=[N+]=[N-])CN2[C@H]1c1ccc(Br)cc1 0.993 and 0.995
C=CCN1C(=O)[C@]2(O[C@H](CCn3cc(CCO)nn3)[C@@H]([Si](C)(C)c3ccc(OC)cc3)[C@@H]2C)c2cc(N3C(=O)c4cccc5cccc3c45)ccc21 0.823 and 1.03
CC(CO)N1C(=O)[C@@H]2C3C(=O)OCCC=C[C@H]3OC23C=CCN(Cc2ccccc2)C(=O)[C@@H]13 (some centres undefined) 1.26 and 1.71
